# Records with an inconclusive call do not appear. A number with no mark means an inactive call. The source made the active and inactive calls. Calls follow the shape of the dose curve; as a rule, active = well fitted cell-killing curve with a large enough effect; inconclusive = small, poorly fitted or top-dose-only effect; inactive = flat fitted curve, though single readings scatter.
# Test: DAPI mCherry counterscreen qHTS for Zika virus inhibitors; also: nearly all actives have a fitted effect of over 55% in size
# Settings: Vero cells, DAPI nuclear count cytotoxicity, imaging 48-72 h, infected with Zika reporter virus, MOI 1; series mostly up to 32.6 µM; activity change, negative = cell loss: at the top concentration
# Method in brief: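 Imaging read-out after fixation and Hoechst nuclear staining: percent infection from mCherry-positive cells (above 3 SD of negative controls) and nuclear counts. Setup: Vero cells pre-plated overnight, compound added, infected with ZIKV-mCherry (MOI 1), 48-72 hrs, 37 degrees C.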
# % is scaled to controls: 0 for no effect and ±100 for the full control effect; potency is read from the fitted curve at half-maximal effect.
SMILES,Potency,"activity change, negative = cell loss"
O=S(=O)(Nc1ccc(Cl)cc1)c1ccc(NS(=O)(=O)c2ccc3c(c2)OCCO3)cc1,31.6 µM (active),
CCOC(=O)c1ccc(N2C(=O)c3n[nH]c(-c4cccs4)c3C2c2ccc(Cl)cc2Cl)cc1 (configuration not stated),11.2 µM (active),
O=C(O)c1c(Sc2ccccc2)c2cc(Cl)ccc2n1Cc1ccc(Cl)cc1,12.6 µM (active),
CCCCCCOc1cc2c(cc1N(C)c1ncc(C(=O)O)cn1)C(C)(C)CCC2(C)C,22.4 µM (active),
COc1cc(C)c(C(=O)OC2C(C)OC(OC3CCC(C)C4C3C=C(C)C3/C(C)=C\CC/C(C)=C/C5(C)C=C(C(=O)O)C(C)CC56OC(=O)/C(=C(\O)C34C)C6=O)C(O)C2O)c(OC)c1 (configuration not stated),,-11.1% [at 8.16 µM]
Cc1oc2c(cc(NS(=O)(=O)c3ccc(Cl)cc3)c3ccccc32)c1C(=O)OCc1ccccc1,,-13.3%
Oc1cc2ccccc2c2ccccc12,10 µM (active),
Cc1c(C2(c3cc(C(C)C)c(O)c(Br)c3C)OS(=O)(=O)c3ccccc32)cc(C(C)C)c(O)c1Br,,-11.2%
C[C@H](NC(=O)C(=O)Nc1ccccc1C(C)(C)C)C(=O)N[C@@H](CC(=O)O)C(=O)COc1c(F)c(F)cc(F)c1F,,-2.7%
O=C(OCc1cc(=O)n2nc(C3CC3)sc2n1)c1ccc(NC(=O)c2ccccc2Cl)cc1,,-18.5%
O=c1c(O)c(-c2ccc(O)c(O)c2)oc2cc(O)cc(O)c12,,-12.9%
Nc1ncnc2c1ncn2[C@@H]1O[C@H](CSCC[C@H](N)C(=O)O)[C@@H](O)[C@H]1O,,-6.03%
O=C(O)c1cc(N(Cc2ccc(C3CCCCC3)cc2)C(=O)c2ccc(Oc3ccccc3)cc2)ccc1O,35.5 µM (active),
CCOc1ccc(-c2cc(NC(=O)c3c(F)cccc3F)c(C(=O)O)s2)cc1,5.01 µM (active),
CC(C)(Sc1ccc(CCN(CCCCC2CCCCC2)C(=O)NC2CCCCC2)cc1)C(=O)O,14.1 µM (active),
CC(=O)N1c2ccc(-c3ccc(C(=O)O)cc3)cc2C(Nc2ccc(Cl)cc2)CC1C (configuration not stated),1 µM (active),

SMILES,Potency,"activity change, negative = cell loss"
COc1ccc(-c2cc(=O)c3c(O)cc(O)c(-c4cc(-c5cc(=O)c6c(O)cc(O)cc6o5)ccc4OC)c3o2)cc1,12.6 µM (active),
CC(C)(C)Sc1c(CC(C)(C)C(=O)O)n(Cc2ccc(Cl)cc2)c2ccc(OCc3ccc4ccccc4n3)cc12,35.5 µM (active),
CCOC(=O)c1ccc(Nc2nc3ccccc3nc2NS(=O)(=O)c2ccc(Cl)cc2)cc1,7.94 µM (active),
CC(C)c1cc(C(C)C)c(CC(=O)NS(=O)(=O)Oc2c(C(C)C)cccc2C(C)C)c(C(C)C)c1,10 µM (active),
Nc1c(N=Nc2ccc([N+](=O)[O-])cc2)c(S(=O)(=O)O)cc2cc(S(=O)(=O)O)c(/C=C/c3ccccc3)c(O)c12,,-17.4%
Oc1c(Cl)cc(Cl)c(Cl)c1Cc1c(O)c(Cl)cc(Cl)c1Cl,31.6 µM (active),
Cc1ccc([C@@H]2CC=C(C(=O)O)[C@H](c3ccc(C(C)(C)C)cc3)N2S(=O)(=O)c2ccc(C)cc2)cc1,31.6 µM (active),
COc1cc(Nc2nc3ccccc3nc2NS(=O)(=O)c2ccc(NC(=O)c3ccc(C)c(OC)c3)cc2)cc(OC)c1,4.47 µM (active),
COc1ccc2c(c1)Oc1nc(-c3ccc(C)s3)nc(SCC(=O)Nc3cccc(C(=O)O)c3)c1C2,,-10.7%
Cc1nc(N=Nc2ccc(S(=O)(=O)O)cc2S(=O)(=O)O)c(COP(=O)(O)O)c(C=O)c1O,,-11.3%
CN(C)CC[C@H](CSc1ccccc1)Nc1ccc(S(=O)(=O)NC(=O)c2ccc(N3CCN(Cc4ccccc4-c4ccc(Cl)cc4)CC3)cc2)cc1[N+](=O)[O-],5.01 µM (active),
Cc1cc(NC(=O)c2ccc(Cl)c(Cl)c2)ccc1-c1cc2ccccc2oc1=O,15.8 µM (active),
O=C(Nc1cccc(C(=O)Nc2ccc(S(=O)(=O)O)c3cc(S(=O)(=O)O)cc(S(=O)(=O)O)c23)c1)Nc1cccc(C(=O)Nc2ccc(S(=O)(=O)O)c3cc(S(=O)(=O)O)cc(S(=O)(=O)O)c23)c1,,-9.54% [at 16.3 µM]
Cc1cc(C)c2c(c1)C(N(Cc1cc(C(F)(F)F)cc(C(F)(F)F)c1)c1nnn(C)n1)CCCN2CC1CCC(C(=O)O)CC1 (configuration not stated),35.5 µM (active),
Cc1cc(CN2CCN(c3c(Br)cnc4nc(-c5ccc(N6CCN(C)CC6)cc5)[nH]c34)CC2)no1,10 µM (active),
Nc1cc(N)c(N=Nc2ccc(S(=O)(=O)Nc3nccs3)cc2)cc1N=Nc1ccc(S(=O)(=O)Nc2nccs2)cc1,,-12.3%
